Consider 21 compounds from PubChem BioAssay (NCI).

Assay [1] in a line: NCI Yeast Anticancer Drug Screen. Data for the rad50 strain (AID 155).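 Also: 0% = growth of vehicle-only cultures of the same strain.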 As to conditions: S. cerevisiae rad50 strain growth inhibition; at 50.0 µM; hits give high values. Summed up: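 Relative growth inhibition (compound vs vehicle) was measured in yeast with a defined repair-gene alteration.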
Assay [2] can be described thus: NCI Yeast Anticancer Drug Screen. Data for the mec2-1 strain (AID 157). As to conditions: S. cerevisiae mec2-1 strain, at 50.0 µM, hits give high values. The procedure, abridged: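 Cells of the genetically defined mec2-1 yeast strain are incubated with test compound. Inhibition of growth is calculated against vehicle-treated controls.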
Assay [3] can be described thus: NCI Yeast Anticancer Drug Screen. Data for the sgs1 mgt1 strain (AID 161).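 Also: 0% = growth of cultures given vehicle only.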 As to conditions: S. cerevisiae sgs1 mgt1 strain, at 50.0 µM, hits give high values. Summed up:
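Test agents were incubated with a DNA-repair-mutant yeast strain. Growth was then read and compared against vehicle-treated controls.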

The nature of assay [4]: NCI Yeast Anticancer Drug Screen. Data for the cln2 rad14 strain (AID 165).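 Also: 0% = growth equal to vehicle treated cultures.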 As to conditions: S. cerevisiae cln2 rad14 strain, at 50.0 µM, hits give high values. The procedure, abridged: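 The screen exposed genetically defined yeast (cln2 rad14) to test compounds and scored growth inhibition relative to vehicle-treated controls.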
Assay [5] in a line: NCI Yeast Anticancer Drug Screen. Data for the bub3 strain (AID 167). The settings on record: S. cerevisiae bub3 mutant strain, at 50.0 µM, hits give high values. Summed up:
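Screening used yeast with an engineered genetic alteration affecting cell cycle control. Compound-exposed cultures were compared with vehicle cultures, and reduced growth was taken as inhibition.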

Assay [6] can be described thus: NCI Yeast Anticancer Drug Screen. Data for the mlh1 rad18 strain (AID 175). As to conditions: S. cerevisiae mlh1 rad18 strain growth inhibition; at 50.0 µM; hits give high values. Summed up: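 Compound-treated yeast growth, normalised to vehicle controls. Strain bears defined DNA repair mutations.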

Compounds without any hit were thinned out: in the full panel of roughly 79,000, 15% have a hit. Values without a mark were called inactive. Active and inactive are the calls of the source. Rule as the data show it: active = growth inhibition above about 70%; inactive = the rest.

With `CC(=O)NC(CCCNC(=O)OCc1ccccc1)C(=O)NCc1ccccc1` (stereo unspecified), the growth inhibition in assay [1] is -9.1%; in assay [2], -20.9%; in assay [3] it was -30%; in assay [4] it was -1.35%; in assay [5], -16.9%; in assay [6], -36%.

As for `CC(C)CCC[C@@H](C)[C@H]1CC[C@H]2[C@@H]3CC[C@H]4CC5(C[C@]4(C)[C@H]3CC[C@]12C)Nc1ccccc1S5` (stereo partly specified), the growth inhibition in assay [1] was -8.05%; in assay [2] it was -19.9%; in assay [3], -6.2%; in assay [4], 4.55%; in assay [5], -25.9%; in assay [6], -40.7%.

Take `N#CCCOCc1ccccc1`: the growth inhibition in assay [1] is -46.8%; in assay [2], -23.8%; in assay [3], -1.05%; in assay [4] it was -3.15%; in assay [5], -15.1%; in assay [6] it was 0.55%.

Take `O=C(C[n+]1cccc(C(=O)Nc2ccccc2)c1)Nc1ccc(Cl)cc1`: the growth inhibition in assay [1] is -2.65%; in assay [2], -0.7%; in assay [3] it was -2.35%; in assay [4] it was 0.35%; in assay [5], 6.7%; in assay [6], 7.35%.

Regarding `O=S(=O)(/N=C(Cl)/C(Cl)=N/S(=O)(=O)c1ccccc1)c1ccccc1`, the growth inhibition in assay [1] was 15.3%; in assay [2] it was -1.65%; in assay [3], 22.7%; in assay [4] it was -9.9%; in assay [5], -0.1%; in assay [6] it was 5.3%.

Consider `CCOC(=O)C1C(c2ccc(Br)cc2)N(Cc2ccccc2)C(c2ccc(Br)cc2)C(C(=O)OC)S1(=O)=O` (stereo unspecified), for which the growth inhibition in assay [1] was -42.2%; in assay [2], -49.5%; in assay [3], -16.6%; in assay [4] it was -25.1%; in assay [5] it was -21.4%; in assay [6], -22.1%.

On to `CN(CCNC(=O)NCCCCCCNC(=O)NCCN(C)c1ccccc1)c1ccccc1`, for which the growth inhibition is -6% in assay [1]; -44% in assay [2]; -6.7% in assay [3]; -33.2% in assay [4]; 3.45% in assay [5]; -5.05% in assay [6].

As to `CCc1c([N+](=O)[O-])c2cc([N+](=O)[O-])ccc2n1C`, the growth inhibition in assay [1] was 3.35%; in assay [2], 8.85%; in assay [3], -7.65%; in assay [4] it was -1.65%; in assay [5], 2.8%; in assay [6], 8.75%.

As for `COc1ccc(/C=C2/C(=O)N(C(=O)c3ccc(Cl)cc3)N=C2C)cc1OC`, the growth inhibition in assay [1] is -18.7%; in assay [2], -36.9%; in assay [3] it was -32.6%; in assay [4], -3.55%; in assay [5], -17.1%; in assay [6] it was -35.5%.

Regarding `COC(=O)c1nc2n[nH]c(N)c2c2c1CCCCCCCCCC2`, the growth inhibition in assay [1] was 7.35%; in assay [2], 15.6%; in assay [3] it was -5.65%; in assay [4], -13.6%; in assay [5], 1.4%; in assay [6], 12.1%.

`CCOC(=O)C(=O)Nc1ccccc1CC`: the growth inhibition in assay [1] was -3%; in assay [2] it was 2.9%; in assay [3] it was -12.3%; in assay [4] it was -33.5%; in assay [5], 11.2%; in assay [6], -3.35%.

Turning to `COc1cccc(C2N=NC3=C(CCCC3)N2O)c1O` (stereo unspecified), the growth inhibition in assay [1] is 14.4%; in assay [2], 11%; in assay [3] it was 10.2%; in assay [4], 21.4%; in assay [5], 25.1%; in assay [6] it was 19.5%.

For `C1=CC(c2ccccc2)=C(c2ccccc2)C(c2ccccc2)C(c2ccccc2)=C1` (stereo unspecified), the growth inhibition was 18.2% in assay [1]; 1.95% in assay [2]; 13.2% in assay [3]; 26.9% in assay [4]; -1.05% in assay [5]; 11.8% in assay [6].

In the case of `COc1ccc(C(CC(C)(C)C)c2ccc(OC)cc2)cc1`, the growth inhibition in assay [1] is -0.9%; in assay [2] it was -9%; in assay [3] it was 5.15%; in assay [4] it was -44.5%; in assay [5], -11.9%; in assay [6] it was -11.1%.

Turning to `C/C(=N\NC(=S)Nc1ccc([N+](=O)[O-])cc1S(=O)(=O)O)c1ccccn1`, the growth inhibition in assay [1] was 12.6%; in assay [2], 20.4%; in assay [3], -5.85%; in assay [4] it was -2.35%; in assay [5], -0.4%; in assay [6] it was 22.9%.

In the case of `O=C(CN1CCN(Cc2ccccc2)CC1)N1CCCn2c1nc1ccccc1c2=O`, the growth inhibition was -18.1% in assay [1]; -16.6% in assay [2]; -7.9% in assay [3]; 7.6% in assay [4]; 11.9% in assay [5]; -3.85% in assay [6].

`C=C(C)C(O)CC` (stereo unspecified): the growth inhibition in assay [1] is 24.6%; in assay [2], -30.7%; in assay [3], 15.3%; in assay [4], 4.3%; in assay [5], 10.9%; in assay [6], 20.4%.

Consider `CCCCCCCCCCCCCCCCCC(=O)N1CC[N+](C)(C)CC1`, for which the growth inhibition was 99.7% (active) in assay [1]; 99.7% (active) in assay [2]; 99.7% (active) in assay [3]; 99% (active) in assay [4]; 99.3% (active) in assay [5]; 99.5% (active) in assay [6].

For `O=C(/C=C/c1ccccc1)NC(=S)Nc1cc(Cl)ccc1O`, the growth inhibition in assay [1] is 2.55%; in assay [2] it was 7.8%; in assay [3] it was 6.25%; in assay [4], 5.5%; in assay [5], 12.7%; in assay [6], 6.85%.

Consider `CC(Cc1ccccc1)Nc1ncnc2c1ncn2C1OC(CO)CC1O` (stereo unspecified), for which the growth inhibition was 7.5% in assay [1]; 2.35% in assay [2]; 12.6% in assay [3]; 1.6% in assay [4]; 2.3% in assay [5]; -11.7% in assay [6].

As for `CS/N=C(/c1ccc(/C(=N/SC)N(C)C)cc1)N(C)C`, the growth inhibition in assay [1] is 0.9%; in assay [2], -8.5%; in assay [3] it was 8.8%; in assay [4] it was -5.35%; in assay [5] it was -24.4%; in assay [6] it was 5.75%.
